What all share (experiment): DAPPL (digital affinity profiling via proximity ligation, sequencing); 10 mM Tris-HCl pH 7.5, 50 mM NaCl, 1 mM DTT, 4% glycerol, room temperature, 30 min; GST-TFs on glutathione beads, 16-mer random dsDNA library, 0.1% formaldehyde crosslink after washing; high values mean tight binding
Experiment [1] deals with T1, FEV (Homo sapiens, UniProt Q99581 1-238).
T1 sequence: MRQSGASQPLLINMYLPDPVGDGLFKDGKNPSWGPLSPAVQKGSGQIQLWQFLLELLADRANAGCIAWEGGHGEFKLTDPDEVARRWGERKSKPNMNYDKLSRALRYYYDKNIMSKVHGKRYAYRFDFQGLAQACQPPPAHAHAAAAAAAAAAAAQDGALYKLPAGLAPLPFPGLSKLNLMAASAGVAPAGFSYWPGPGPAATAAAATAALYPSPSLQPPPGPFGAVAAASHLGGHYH
Conditions: protein: recombinant; tags: N-terminal GST; dsDNA, one strand shown. The procedure, abridged:
(§1)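 Human transcription factors fused to GST were expressed in yeast, captured on glutathione beads, given DNA barcodes and pooled with a GST-only negative control. Pools were incubated with 200 nmole of a 16-mer random double-stranded DNA library in Tris/NaCl/DTT/glycerol buffer at room temperature for 30 min. They were then washed, crosslinked with 0.1% formaldehyde, proximity-ligated (BsaI/T4 ligase, 1 h, 37 °C), PCR-amplified and sequenced on an Illumina NextSeq500. Binding signal is each 6-mer's read frequency for a factor divided by its frequency for the GST control.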

Experiment [2] concerns the target ETV5 (Homo sapiens, UniProt P41161 1-510). Particulars: protein: recombinant; tags: N-terminal GST; dsDNA, one strand shown. In outline: as §1
The target in experiment [3] is HSF1 (Homo sapiens, UniProt Q00613 1-529). Particulars: protein: recombinant; tags: N-terminal GST; chain copies: 3; dsDNA, one strand shown. The procedure, abridged: as §1
Sequence of HSF1 (Q00613 whole entry): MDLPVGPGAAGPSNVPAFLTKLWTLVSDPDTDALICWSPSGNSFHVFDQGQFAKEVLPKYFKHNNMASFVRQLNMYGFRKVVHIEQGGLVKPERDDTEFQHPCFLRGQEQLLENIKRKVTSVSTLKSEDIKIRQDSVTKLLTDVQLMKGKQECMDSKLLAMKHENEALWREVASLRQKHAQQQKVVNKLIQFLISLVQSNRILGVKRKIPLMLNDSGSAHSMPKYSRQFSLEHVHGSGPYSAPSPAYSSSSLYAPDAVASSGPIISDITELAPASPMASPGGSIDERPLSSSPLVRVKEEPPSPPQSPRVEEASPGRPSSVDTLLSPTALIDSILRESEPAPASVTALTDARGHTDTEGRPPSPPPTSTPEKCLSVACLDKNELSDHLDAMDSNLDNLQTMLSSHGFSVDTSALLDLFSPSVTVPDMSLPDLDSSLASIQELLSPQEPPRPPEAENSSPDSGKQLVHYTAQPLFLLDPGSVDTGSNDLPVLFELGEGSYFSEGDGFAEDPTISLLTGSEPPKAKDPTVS
The target of experiment [4] is T2, SPIC (Homo sapiens, UniProt Q8N5J4 1-248).
T2 sequence: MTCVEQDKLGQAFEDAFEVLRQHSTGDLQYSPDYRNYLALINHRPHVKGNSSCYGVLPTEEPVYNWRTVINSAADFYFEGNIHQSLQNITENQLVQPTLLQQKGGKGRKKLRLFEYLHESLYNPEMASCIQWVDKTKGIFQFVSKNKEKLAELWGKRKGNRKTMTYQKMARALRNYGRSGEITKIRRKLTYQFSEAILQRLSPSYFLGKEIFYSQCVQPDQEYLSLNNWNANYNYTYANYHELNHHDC
Conditions: protein: recombinant; tags: N-terminal GST; dsDNA, one strand shown. The procedure, abridged: as §1

The target in experiment [5] is ELF4 (Homo sapiens, UniProt Q99607 1-663). Conditions: protein: recombinant; tags: N-terminal GST; dsDNA, one strand shown. The procedure, abridged:
as §1

The target in experiment [6] is T3, ELK4 (Homo sapiens, UniProt P28324-2 1-405).
T3 sequence: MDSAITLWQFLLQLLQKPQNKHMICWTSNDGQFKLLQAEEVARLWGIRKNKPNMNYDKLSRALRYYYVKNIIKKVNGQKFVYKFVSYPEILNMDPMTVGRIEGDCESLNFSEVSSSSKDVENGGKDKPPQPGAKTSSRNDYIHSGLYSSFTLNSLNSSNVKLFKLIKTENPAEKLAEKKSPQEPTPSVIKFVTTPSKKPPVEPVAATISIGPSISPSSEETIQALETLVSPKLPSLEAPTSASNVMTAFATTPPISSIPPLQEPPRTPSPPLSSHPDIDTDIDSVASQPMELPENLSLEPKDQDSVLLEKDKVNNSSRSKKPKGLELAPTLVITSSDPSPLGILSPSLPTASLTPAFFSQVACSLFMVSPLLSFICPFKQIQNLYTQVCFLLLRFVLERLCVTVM
Particulars: protein: recombinant; tags: N-terminal GST; dsDNA, one strand shown. The procedure, abridged:
as §1

Experiment [7] concerns the target T4, ETV2 (Homo sapiens, UniProt O00321 1-342).
T4 sequence: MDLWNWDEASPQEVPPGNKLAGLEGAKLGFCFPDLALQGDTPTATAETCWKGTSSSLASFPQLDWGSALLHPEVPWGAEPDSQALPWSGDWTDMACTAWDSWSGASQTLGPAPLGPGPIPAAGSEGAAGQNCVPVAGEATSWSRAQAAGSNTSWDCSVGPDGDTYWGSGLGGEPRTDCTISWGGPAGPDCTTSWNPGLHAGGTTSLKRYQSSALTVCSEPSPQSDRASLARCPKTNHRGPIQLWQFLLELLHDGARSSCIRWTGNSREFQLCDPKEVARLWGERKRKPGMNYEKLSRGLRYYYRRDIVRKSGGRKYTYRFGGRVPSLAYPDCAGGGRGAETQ
Particulars: protein: recombinant; tags: N-terminal GST; dsDNA, one strand shown. The procedure, abridged:
as §1

In experiment [8] the target is T5, ELF3 (Homo sapiens, UniProt P78545 1-371).
T5 sequence: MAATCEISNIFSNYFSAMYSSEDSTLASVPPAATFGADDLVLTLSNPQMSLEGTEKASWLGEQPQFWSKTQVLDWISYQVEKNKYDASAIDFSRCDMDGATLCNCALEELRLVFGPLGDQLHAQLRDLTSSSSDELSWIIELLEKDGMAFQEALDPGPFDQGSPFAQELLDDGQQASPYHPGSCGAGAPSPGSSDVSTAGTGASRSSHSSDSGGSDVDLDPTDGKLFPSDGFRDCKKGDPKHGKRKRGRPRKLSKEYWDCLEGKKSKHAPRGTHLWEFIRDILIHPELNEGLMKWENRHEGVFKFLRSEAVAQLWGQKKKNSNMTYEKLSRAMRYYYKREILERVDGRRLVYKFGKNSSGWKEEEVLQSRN
Particulars: protein: recombinant; tags: N-terminal GST; dsDNA, one strand shown. The procedure, abridged: as §1

For experiment [9], the target named is CRX (Homo sapiens, UniProt O43186 1-299). Conditions: protein: recombinant; tags: N-terminal GST; dsDNA, one strand shown. In outline:
as §1

The target of experiment [10] is ETV1 (Homo sapiens, UniProt P50549 1-477). Conditions: protein: recombinant; tags: N-terminal GST; dsDNA, one strand shown. The procedure, abridged:
as §1

The target in experiment [11] is T6, ERF (Homo sapiens, UniProt P50548 1-548).
T6 sequence: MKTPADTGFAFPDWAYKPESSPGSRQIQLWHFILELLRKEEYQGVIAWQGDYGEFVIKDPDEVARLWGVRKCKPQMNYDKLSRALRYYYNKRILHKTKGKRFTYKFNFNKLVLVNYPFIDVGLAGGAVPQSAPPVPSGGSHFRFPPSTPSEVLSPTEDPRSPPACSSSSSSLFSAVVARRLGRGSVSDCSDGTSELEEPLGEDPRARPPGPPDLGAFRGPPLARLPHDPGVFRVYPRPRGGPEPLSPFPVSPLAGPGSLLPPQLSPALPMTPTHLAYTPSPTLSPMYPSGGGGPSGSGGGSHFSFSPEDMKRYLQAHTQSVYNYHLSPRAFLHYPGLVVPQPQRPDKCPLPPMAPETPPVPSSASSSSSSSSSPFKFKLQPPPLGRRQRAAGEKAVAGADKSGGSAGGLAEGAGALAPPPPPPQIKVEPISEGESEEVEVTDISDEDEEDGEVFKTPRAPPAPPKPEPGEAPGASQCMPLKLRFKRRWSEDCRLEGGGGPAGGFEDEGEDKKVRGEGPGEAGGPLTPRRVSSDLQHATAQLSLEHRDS
Particulars: protein: recombinant; tags: N-terminal GST; dsDNA, one strand shown. The procedure, abridged:
as §1

Experiment [12] deals with T7, ETV3L (Homo sapiens, UniProt Q6ZN32 1-361).
T7 sequence: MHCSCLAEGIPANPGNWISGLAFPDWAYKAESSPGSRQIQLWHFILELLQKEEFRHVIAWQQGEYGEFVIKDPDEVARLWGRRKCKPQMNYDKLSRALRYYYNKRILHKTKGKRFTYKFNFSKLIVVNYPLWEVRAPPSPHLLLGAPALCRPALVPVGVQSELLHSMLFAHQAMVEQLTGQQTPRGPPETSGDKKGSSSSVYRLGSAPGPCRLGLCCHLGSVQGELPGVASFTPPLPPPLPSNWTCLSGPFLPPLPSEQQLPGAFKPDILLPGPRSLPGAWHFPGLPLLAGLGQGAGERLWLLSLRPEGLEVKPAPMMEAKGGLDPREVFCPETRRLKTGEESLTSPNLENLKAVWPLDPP
Particulars: protein: recombinant; tags: N-terminal GST; dsDNA, one strand shown. The procedure, abridged: as §1

In experiment [13] the target is T8, ETS2 (Homo sapiens, UniProt P15036 1-469).
T8 sequence: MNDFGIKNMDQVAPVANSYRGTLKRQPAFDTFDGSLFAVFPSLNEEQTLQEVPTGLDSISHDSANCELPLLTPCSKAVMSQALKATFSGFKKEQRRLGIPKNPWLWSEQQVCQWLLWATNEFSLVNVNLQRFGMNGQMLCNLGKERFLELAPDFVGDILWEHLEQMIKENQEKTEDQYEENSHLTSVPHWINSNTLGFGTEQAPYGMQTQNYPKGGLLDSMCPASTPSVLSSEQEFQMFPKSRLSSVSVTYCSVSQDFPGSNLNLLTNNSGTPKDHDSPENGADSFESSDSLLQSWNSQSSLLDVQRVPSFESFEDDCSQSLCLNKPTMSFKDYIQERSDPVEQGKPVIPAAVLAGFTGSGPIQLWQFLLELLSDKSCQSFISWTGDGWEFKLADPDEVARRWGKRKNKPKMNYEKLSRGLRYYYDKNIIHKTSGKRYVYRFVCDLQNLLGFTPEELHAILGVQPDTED
Conditions: protein: recombinant; tags: N-terminal GST; dsDNA, one strand shown. In outline:
as §1

The target in experiment [14] is T9, SPDEF (Homo sapiens, UniProt O95238 1-335).
T9 sequence: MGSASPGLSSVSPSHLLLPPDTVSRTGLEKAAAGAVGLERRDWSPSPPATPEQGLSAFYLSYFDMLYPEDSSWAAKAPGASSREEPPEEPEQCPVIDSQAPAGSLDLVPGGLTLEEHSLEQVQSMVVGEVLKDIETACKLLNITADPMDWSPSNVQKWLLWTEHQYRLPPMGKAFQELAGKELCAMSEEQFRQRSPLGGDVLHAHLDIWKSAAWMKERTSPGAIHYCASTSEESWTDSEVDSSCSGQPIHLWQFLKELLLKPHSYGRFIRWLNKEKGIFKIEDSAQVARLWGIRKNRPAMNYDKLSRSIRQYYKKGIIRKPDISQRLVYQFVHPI
Particulars: protein: recombinant; tags: N-terminal GST; dsDNA, one strand shown. In outline: as §1

In experiment [15] the target is T10, ETV7 (Homo sapiens, UniProt Q9Y603 1-341).
T10 sequence: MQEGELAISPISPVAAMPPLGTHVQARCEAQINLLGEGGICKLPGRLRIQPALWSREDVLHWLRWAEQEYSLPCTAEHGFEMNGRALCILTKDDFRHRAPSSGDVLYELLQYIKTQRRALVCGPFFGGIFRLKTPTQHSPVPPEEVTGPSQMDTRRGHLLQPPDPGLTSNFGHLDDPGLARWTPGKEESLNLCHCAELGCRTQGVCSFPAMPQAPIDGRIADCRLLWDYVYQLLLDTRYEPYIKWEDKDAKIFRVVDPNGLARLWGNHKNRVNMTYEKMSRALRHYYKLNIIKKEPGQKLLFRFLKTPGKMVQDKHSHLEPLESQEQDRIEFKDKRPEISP
Conditions: protein: recombinant; tags: N-terminal GST; dsDNA, one strand shown. In outline:
as §1

In experiment [16] the target is T11, ELF5 (Homo sapiens, UniProt Q9UKW6-2 1-255).
T11 sequence: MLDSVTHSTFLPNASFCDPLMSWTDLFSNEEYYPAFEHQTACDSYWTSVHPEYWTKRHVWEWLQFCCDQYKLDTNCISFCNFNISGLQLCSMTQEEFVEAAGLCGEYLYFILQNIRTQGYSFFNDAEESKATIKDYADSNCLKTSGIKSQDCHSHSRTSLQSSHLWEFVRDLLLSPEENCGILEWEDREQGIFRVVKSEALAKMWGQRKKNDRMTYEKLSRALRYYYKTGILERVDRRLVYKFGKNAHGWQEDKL
Conditions: protein: recombinant; tags: N-terminal GST; dsDNA, one strand shown. The procedure, abridged: as §1

Experiment [17] has as its target T12, ETV3 (Homo sapiens, UniProt P41162-2 1-143).
T12 sequence: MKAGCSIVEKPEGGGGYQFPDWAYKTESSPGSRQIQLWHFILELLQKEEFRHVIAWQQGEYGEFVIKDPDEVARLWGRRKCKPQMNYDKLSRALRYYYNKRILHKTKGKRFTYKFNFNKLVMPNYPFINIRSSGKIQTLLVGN
Conditions: protein: recombinant; tags: N-terminal GST; dsDNA, one strand shown. In outline: as §1

Experiment [18] has as its target ETV6 (Homo sapiens, UniProt P41212 1-452). Conditions: protein: recombinant; tags: N-terminal GST; dsDNA, one strand shown. The procedure, abridged: as §1

Sequence of ETV6 (P41212 whole entry): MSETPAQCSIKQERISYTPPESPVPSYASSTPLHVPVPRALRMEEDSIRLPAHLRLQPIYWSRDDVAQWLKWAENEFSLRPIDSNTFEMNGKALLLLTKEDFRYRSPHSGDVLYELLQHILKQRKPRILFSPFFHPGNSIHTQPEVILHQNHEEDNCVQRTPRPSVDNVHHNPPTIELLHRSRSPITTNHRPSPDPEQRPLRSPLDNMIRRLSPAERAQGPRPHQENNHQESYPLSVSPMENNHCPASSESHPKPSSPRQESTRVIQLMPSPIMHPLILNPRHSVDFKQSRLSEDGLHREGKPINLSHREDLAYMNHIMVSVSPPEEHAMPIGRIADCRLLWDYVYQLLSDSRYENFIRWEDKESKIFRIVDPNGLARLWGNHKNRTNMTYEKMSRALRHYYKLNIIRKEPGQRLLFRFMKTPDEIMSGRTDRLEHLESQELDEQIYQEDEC
Sequence of CRX (O43186 whole entry): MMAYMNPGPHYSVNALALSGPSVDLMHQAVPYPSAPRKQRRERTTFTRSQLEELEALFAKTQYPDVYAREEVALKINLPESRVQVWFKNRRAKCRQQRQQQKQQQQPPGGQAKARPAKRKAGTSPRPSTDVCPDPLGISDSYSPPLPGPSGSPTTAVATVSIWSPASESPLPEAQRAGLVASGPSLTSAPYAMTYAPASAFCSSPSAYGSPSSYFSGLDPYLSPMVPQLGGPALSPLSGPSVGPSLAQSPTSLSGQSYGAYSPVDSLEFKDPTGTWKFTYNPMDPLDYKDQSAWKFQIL
Sequence of ELF4 (Q99607 whole entry): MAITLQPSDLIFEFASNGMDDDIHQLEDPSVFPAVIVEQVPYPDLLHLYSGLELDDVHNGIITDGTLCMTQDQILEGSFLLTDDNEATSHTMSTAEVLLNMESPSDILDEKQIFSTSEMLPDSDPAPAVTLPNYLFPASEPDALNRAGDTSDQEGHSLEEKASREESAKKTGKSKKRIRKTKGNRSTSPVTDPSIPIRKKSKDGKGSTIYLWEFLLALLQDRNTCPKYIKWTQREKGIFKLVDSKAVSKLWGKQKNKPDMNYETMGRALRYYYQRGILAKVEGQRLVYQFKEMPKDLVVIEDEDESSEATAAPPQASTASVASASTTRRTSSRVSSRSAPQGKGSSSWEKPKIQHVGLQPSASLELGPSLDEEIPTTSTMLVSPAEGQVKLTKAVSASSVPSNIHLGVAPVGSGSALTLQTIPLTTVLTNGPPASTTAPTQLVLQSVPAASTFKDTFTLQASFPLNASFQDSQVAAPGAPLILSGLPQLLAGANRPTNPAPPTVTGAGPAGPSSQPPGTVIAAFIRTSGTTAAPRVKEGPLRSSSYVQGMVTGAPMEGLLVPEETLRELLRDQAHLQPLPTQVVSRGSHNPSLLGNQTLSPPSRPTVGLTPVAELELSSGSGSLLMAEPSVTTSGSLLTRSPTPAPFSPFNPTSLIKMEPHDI
Sequence of ETV5 (P41161 whole entry): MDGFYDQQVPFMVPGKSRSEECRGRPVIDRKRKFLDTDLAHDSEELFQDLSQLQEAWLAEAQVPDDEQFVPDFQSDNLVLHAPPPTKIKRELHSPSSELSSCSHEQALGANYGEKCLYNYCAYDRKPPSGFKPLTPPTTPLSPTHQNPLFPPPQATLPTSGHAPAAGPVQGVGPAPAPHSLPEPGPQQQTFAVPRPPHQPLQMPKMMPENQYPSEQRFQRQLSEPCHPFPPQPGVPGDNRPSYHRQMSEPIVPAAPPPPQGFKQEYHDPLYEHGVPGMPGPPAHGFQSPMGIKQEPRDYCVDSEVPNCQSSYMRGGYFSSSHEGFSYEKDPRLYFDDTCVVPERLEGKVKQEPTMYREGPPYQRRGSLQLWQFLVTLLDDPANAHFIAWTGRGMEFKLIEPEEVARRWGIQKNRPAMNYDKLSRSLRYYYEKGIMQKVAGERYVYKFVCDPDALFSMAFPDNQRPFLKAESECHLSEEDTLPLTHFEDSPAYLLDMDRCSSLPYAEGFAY
Sequence of ETV1 (P50549 whole entry): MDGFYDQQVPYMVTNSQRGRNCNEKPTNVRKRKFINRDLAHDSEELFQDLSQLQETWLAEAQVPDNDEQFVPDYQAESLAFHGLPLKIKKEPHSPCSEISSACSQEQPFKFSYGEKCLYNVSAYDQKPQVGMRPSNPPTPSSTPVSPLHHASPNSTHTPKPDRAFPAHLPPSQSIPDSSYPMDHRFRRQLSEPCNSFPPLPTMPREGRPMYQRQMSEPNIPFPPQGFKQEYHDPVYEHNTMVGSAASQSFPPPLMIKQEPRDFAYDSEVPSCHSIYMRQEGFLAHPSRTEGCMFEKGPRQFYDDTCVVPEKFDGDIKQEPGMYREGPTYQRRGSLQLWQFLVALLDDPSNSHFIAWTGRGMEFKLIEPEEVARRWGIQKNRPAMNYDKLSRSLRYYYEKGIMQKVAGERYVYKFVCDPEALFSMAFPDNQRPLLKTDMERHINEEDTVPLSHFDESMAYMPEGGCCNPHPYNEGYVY

Take TAACAC: the binding signal in [1] is 1.24 fold enrichment (6-mer frequency, TF over GST control); in experiment [2], 1.23 fold enrichment (6-mer frequency, TF over GST control); in experiment [3], 1.2 fold enrichment (6-mer frequency, TF over GST control); in experiment [4] it was 1.39 fold enrichment (6-mer frequency, TF over GST control); in [5] it was 1.26 fold enrichment (6-mer frequency, TF over GST control); in [6], 1.32 fold enrichment (6-mer frequency, TF over GST control). Also, the binding signal was 1.15 fold enrichment (6-mer frequency, TF over GST control) in [7]; 1.16 fold enrichment (6-mer frequency, TF over GST control) in experiment [8]; 1.56 fold enrichment (6-mer frequency, TF over GST control) in [9]; 1.19 fold enrichment (6-mer frequency, TF over GST control) in [10]; 1.22 fold enrichment (6-mer frequency, TF over GST control) in [11]; 1.24 fold enrichment (6-mer frequency, TF over GST control) in experiment [12]. The binding signal in experiment [13] was 1.29 fold enrichment (6-mer frequency, TF over GST control); in [14], 1.28 fold enrichment (6-mer frequency, TF over GST control); in [15] it was 1.21 fold enrichment (6-mer frequency, TF over GST control); in experiment [16], 1.2 fold enrichment (6-mer frequency, TF over GST control); in experiment [17] it was 1.22 fold enrichment (6-mer frequency, TF over GST control); in [18], 1.19 fold enrichment (6-mer frequency, TF over GST control).

The record behind these values is PMC7862700, “An all-to-all approach to the identification of sequence-specific readers for epigenetic DNA modifications on cytosine”.
